# Bioassay records: PubChem BioAssay, National Center for Advancing Translational Sciences (NCATS)
# Sampled rows, rich in hits. Any-hit rate of the full collection: about 9.4%.
# HTT cytoprotect = cytoprotection in Huntington HTT-Q103 PC12 cell model. PC12 HTT-Q103 induced, cytoprotection, ATP luminescence, 40 h. Potency, µM (series often up to 56.4 µM), without a hit: cytoprotection (ATP increase), hits mostly activators. 230,000 tested, 0.14% active; further: potency means the concentration at half of the fitted maximal effect; % of control where 0% means no effect; nearly all actives have a fitted effect of over 45% in size
#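 PC12 cells with ecdysone-inducible HTT exon 1 Q103-GFP, induced with 100 nM tebufenozide and co-treated with library compounds in a dose series (1536-well, 1500 cells/well). Cytoprotection read as ATP content by ATPlite luminescence.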
# HttQ103 aggreg = reduces HttQ103-GFP aggregates in PC12 cells. PC12 HttQ103-GFP aggregates, Acumen cytometry, 40 h. Potency, µM (highest dose often 46.1 µM), inactives show at the top dose activity change, negative = inhibition, actives largely listed as inhibitors. 220,000 tested, 1.1% active; further: potency means the concentration at half of the fitted maximal effect; on the % scale 0 is the no-effect control and ±100 the full control effect; nearly all actives have a fitted effect of over 60% in size
#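 Multiplexed with ATP-based cell death, this channel scores GFP aggregates in PC12 cells expressing inducible HTTex1-Q103-GFP. Induction used 100 nM tebufenozide; compounds were tested in concentration series.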
# IMPase cell inh = membrane-permeable compound that blocks inositol monophosphatase; P97697; CHO-M1 cells, IP1 accumulation, HTRF TR-FRET ratio; inhibition (IP1 accumulation), % at 46.1 µM; 120,000 tested, under 10 active; active means well fitted curve in the direction sought with a large enough effect in the signal ratio, not every such curve was filed as active; inconclusive means small, poorly fitted or top-dose-only effect, or a change in a side signal; inactive means no such curve, though single readings can be large or run the other way; the % refers to the signal ratio;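 further: cells stimulated with carbachol in lithium chloride buffer; plate controls were DMSO basal wells for no effect and reference inhibitor wells for full effect; higher means more IMPase inhibition seen as more IP1 and lower FRET ratio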
# Target sequence (P97697 whole entry, looked up): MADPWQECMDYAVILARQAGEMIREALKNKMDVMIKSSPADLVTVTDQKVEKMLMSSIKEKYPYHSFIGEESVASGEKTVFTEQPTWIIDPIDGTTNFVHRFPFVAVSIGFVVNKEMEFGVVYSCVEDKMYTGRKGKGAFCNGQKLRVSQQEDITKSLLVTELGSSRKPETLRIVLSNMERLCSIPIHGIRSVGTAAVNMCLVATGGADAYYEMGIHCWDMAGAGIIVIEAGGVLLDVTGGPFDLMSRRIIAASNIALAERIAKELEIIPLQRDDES
#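 Seeded CHO-M1 cells were dosed with compound at up to 46 uM, stimulated with carbachol for 30 min, then lysed in IP-One detection reagents. Higher IP1 lowers the TR-FRET signal.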
# ALDH1A1 inh = ALDH1A1 (human) enzyme inhibition; P00352; Purified ALDH1A1, NADH fluorescence, propionaldehyde substrate; Potency, µM (titrated, usually from 75.3 µM), for the others: at the top dose activity, negative = inhibition, hits mostly inhibitors; 220,000 tested, 7.3% active; AID 1030; active means well fitted inhibition curve with a large enough effect, not every such curve was filed as active; inconclusive means small, poorly fitted or top-dose-only effect, or another doubt; inactive means no such curve, though single readings can be large or run the other way;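 further: potency means the concentration at half of the fitted maximal effect; plate controls were no enzyme wells and a reference inhibitor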
# HPGD block = inhibitors of human 15-hydroxyprostaglandin dehydrogenase (HPGD); Potency, µM, for the others: at the top dose activity change, negative = inhibition, usual class: inhibitors; P15428; AID 894; 150,000 tested, 4.3% active; purified HPGD, NADH fluorescence kinetic, PGE2 substrate; active means well fitted inhibition curve with a large enough effect, not every such curve was filed as active; inconclusive means small, poorly fitted or top-dose-only effect, or another doubt; inactive means no such curve, though single readings can be large or run the other way; further: potency means the concentration at half of the fitted maximal effect; on the % scale 0 is the no-effect control and ±100 the full control effect
# Target sequence (P15428 whole entry, looked up): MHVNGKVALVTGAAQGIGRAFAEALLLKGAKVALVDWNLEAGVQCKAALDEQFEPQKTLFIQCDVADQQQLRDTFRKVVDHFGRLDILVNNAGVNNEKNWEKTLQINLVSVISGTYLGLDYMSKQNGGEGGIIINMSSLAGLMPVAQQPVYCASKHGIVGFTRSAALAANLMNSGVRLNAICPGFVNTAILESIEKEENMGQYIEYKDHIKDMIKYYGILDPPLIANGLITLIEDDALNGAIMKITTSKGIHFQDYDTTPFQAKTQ
#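 20 nM HPGD preincubated 15 min at room temperature with compound in 50 mM Tris-HCl pH 8, 0.01% Tween 20. Started with 1 mM NAD+ and 30 uM prostaglandin E2; NADH fluorescence (360/450 nm) read 5 times over 30-s intervals, last minus first.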
# IMPase Li cell = IMPase inhibition in cells with lithium potentiation. CHO-M1 cells, IP1 TR-FRET (IP-One), carbachol + lithium. Potency, µM (titrated, usually from 59.4 µM), for the others: top-dose activity, negative = IMPase inhibition, actives largely listed as inhibitors. 210,000 tested, 0.35% active;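 further: IP1 builds up when IMPase is blocked and the TR-FRET signal falls; potency means the concentration at half of the fitted maximal effect; plate controls were basal vehicle for no effect and high inhibitor control for full effect; nearly all actives have a fitted effect of over 50% in size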
#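 Test compounds were applied to CHO-M1 cells previously cultured for 16–30 h at 2000 per well. A small lithium amount accompanied them; after 30 min at 37C, IP1 was quantified by TR-FRET.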
# Starred values were filed as active, the others as inactive; ? = inconclusive; . = no result shown; [ ] = another dose, or the depositor's remark. Unless noted, the call rests on the fitted dose curve; in most records, active means well fitted curve in the direction sought with a large enough effect; inconclusive means small, poorly fitted or top-dose-only effect, or another doubt; inactive means no such curve, though single readings can be large; an effect the other way counts as inactive or inconclusive.
SMILES,HTT cytoprotect,HttQ103 aggreg,IMPase cell inh,ALDH1A1 inh,HPGD block,IMPase Li cell
O=C(/C=C/c1cccs1)Nc1scc(-c2ccccc2)c1C(=O)O,-143%,-16%,.,22µM*,.,0%
O=C(O)c1ccccc1C(=O)NNc1ccc(F)cc1,-9%,3%,0,7.9µM*,?,2%[38.3 µM]
Clc1ccc(-c2csc(NNC3=NCCCCC3)n2)cc1,-9%,-5%,2,?,?,7%[38.3 µM]
O=C(NCCc1c[nH]c2ccccc12)C(=O)NCC1OCCCN1S(=O)(=O)c1cccs1 (stereo not drawn),-43%,-24%,.,25µM*,.,6%
O=C(CN1CCOCC1)N1CCCc2ccccc21,.,.,.,7.9µM*,.,10%
OCC1(Cc2ccccc2)CCCN(Cc2ccc(-c3ccco3)cc2)C1 (stereo not drawn),-8%[10 µM],-11%[9.22 µM],.,25µM*,.,20%
CCc1ccccc1N1CSC2=C(C#N)C(c3cc(OC)c(OC)cc3OC)CC(=O)N2C1 (stereo not drawn),-28%[0.074 µM],?,8,?,7.9µM*,-23%[38.3 µM]
CCCCCCC(=O)OCC(=O)c1ccc2c(c1)NC(=O)CO2,?,1%,.,3.5µM*,.,0%
CC(=O)[C@]1(O)CC[C@@H]2[C@H]3C[C@@H](C)C4=CC(=O)CC[C@@]4(C)[C@H]3[C@@H](O)C[C@]21C,1%[10 µM],.,.,.,.,.
Cc1cc(NS(=O)(=O)c2ccc(NC(=O)COc3cc(C)c(Br)cc3C(C)C)cc2)no1,.,.,5,.,.,.
COC(=O)C(c1ccc(OC)c(OC)c1)C1c2ccccc2C=C(C)N1C(=O)OC (stereo not drawn),.,.,.,-5%,-9%,8%
COC(=O)c1ccc2c(c1)C(C)(C)C(/C=C/c1ccc(OC)c(OC)c1OC)=[N+]2C,-90%,11µM*,9,-1%,-28%,9%[38.3 µM]
Nc1nc(-c2cccs2)c(NC(=O)c2ccccc2)s1,2%[10 µM],?,21,20µM*,-6%,11%[38.3 µM]
COc1cccc(NC(=S)N(CCCN2CCC(C)CC2)Cc2cccs2)c1,-23%,2%,.,-3%,.,11%
NC(=O)C1CCN(C2CC(=O)N(c3cccc(F)c3)C2=O)CC1 (stereo not drawn),-12%[0.074 µM],-3%,-2,22µM*,0%,13%[38.3 µM]
Oc1sc(C=Nc2ccccc2)c2ccccc12,-4%[10 µM],10%,1[1.84 µM],22µM*,-24%,38%[38.3 µM]
COC(=O)c1c(NC(=S)NC(=O)c2ccco2)sc2c1CCCC2,21%[1.9 µM],-1%,6,?,-12%,1%
CC(=O)OC1CC2C(C)(C)C(=O)C=C[C@]2(C)C2CC[C@@]3(C)C(c4ccoc4)OC(=O)C4O[C@@]43[C@]12C (stereo partly drawn),?,.,.,-2%,-1%,4%
COc1ccc(-c2csc(NNC3=NCCCCC3)n2)cc1,-32%[10 µM],27%,.,13µM*,.,19%
COc1ccc(O)c(/C=N/N2CCOCC2)c1,17%[10 µM],2%[9.22 µM],.,.,.,.
COc1ccc(S(=O)(=O)Oc2cccc(/C=N/N=C3/NC(=O)C(CC(=O)O)S3)c2)cc1 (stereo not drawn),-13%[10 µM],-21%[9.22 µM],.,8.9µM*,.,-8%
CC/C=C\C/C=C\C/C=C\C/C=C\C/C=C\C/C=C\CCC(=O)NCCO,-2%,.,.,?,-6%,14%
O=C(CCN1C(=O)C2C3CCC(C3)C2C1=O)Nc1ccc([N+](=O)[O-])cc1 (stereo not drawn),14%[10 µM],1%,.,3.5µM*,.,10%
COc1cccc(OC)c1C(=O)NC(=S)Nc1cc(-c2nc3ccccc3[nH]2)ccc1Cl,-38%[10 µM],-6%,1,22µM*,-18%,4%
O=C(CNC(=S)N(Cc1ccccc1)Cc1ccccc1F)NCc1ccccc1,26%[10 µM],?,.,10µM*,.,9%
SMILES,HTT cytoprotect,HttQ103 aggreg,IMPase cell inh,ALDH1A1 inh,HPGD block,IMPase Li cell
Cc1[nH]nc(SCC(=O)N2CCCC2)c1[N+](=O)[O-],-47%,-8%,.,-14%,.,-1%
COc1cccc(-c2csc(N3CCN(C(=O)Nc4ccc(F)cc4)CC3)n2)c1,18%[10 µM],?,12,?,-6%,28%
O=C1CN(C(=O)c2ccc(Br)o2)C(c2ccc(F)cc2)c2cc(Cl)ccc2N1 (stereo not drawn),-65%,-27%,4,22µM*,-20%,5%[38.3 µM]
COc1ccccc1NS(=O)(=O)c1cc(NC(=O)CC(C)(C)C)ccc1N1CCOCC1,-53%,0%,.,-5%,.,-1%
CCCOc1ccc(-c2nn(-c3ccccc3)cc2/C=C2\SC(N)=NC2=O)cc1,-19%[10 µM],2%,.,12%,?,?
COC(=O)NC(c1cccc(F)c1)[C@@]1(C(=O)OC)CCCC1=O (stereo partly drawn),?,.,.,3%[13.5 µM],.,.
Cc1[nH]n(-c2ccccc2)c(=O)c1N=Nc1nccs1,-33%,11µM*,13,-3%,-8%,32%[38.3 µM]
COc1ccc(CS(=O)(=O)/C(Cl)=C(/Cl)C(=O)Nc2ccc(OC)nc2)cc1,-26%[10 µM],?,14,1.6µM*,-9%,11%[38.3 µM]
NC(=O)c1ccccc1NC(=S)NC(=O)CCc1ccccc1,-2%[10 µM],27%,.,13µM*,28µM*,1%
Cc1ccc(O)c2ncccc12,-55%,?,.,.,.,.
Cc1ccc(C)c(NC(=O)CCC(=O)N/N=C/c2cc([N+](=O)[O-])ccc2O)c1,16%[10 µM],-9%[9.22 µM],.,-5%,.,0%
CC(C)(C)N1C(=O)[C@H]2[C@H]3[C@H](O)[C@H](O)C/C(=N/OCc4ccccc4)[C@@H]3CC[C@@H]2C1=O,-5%[10 µM],.,.,-13%[13.5 µM],.,.
CCCn1c(-c2ccc(F)cc2)nc2c(NCCCN(CC)CC)nc(C)nc21,-1%,.,.,?,?,-1%
Cc1ccc(S(=O)(=O)N2CCOCC2)cc1NC(=O)COC(=O)CNC(=O)c1ccc(Oc2ccccc2)cc1,41%[0.074 µM],-4%,.,-11%,-11%,19%
COc1ccccc1C(=O)Nc1ccc(S(=O)(=O)N2CCc3ccccc32)cc1,-15%,-14%,2,?,-20%,17%[38.3 µM]
O=C(c1cnc(N2CCN(c3ccccn3)CC2)c2ccccc12)N1CCN(c2cccc(Cl)c2)CC1,-71%,7.9µM*,.,?,.,16%
COc1ccccc1CN(CC(=O)NCc1ccco1)C(=O)CNS(=O)(=O)c1ccccc1,9%,7%,10,?,-2%,-3%[38.3 µM]
CC(=O)c1ccc[nH]1,.,.,.,1%,-8%,6%
Cc1ccc(CNc2oc(-c3ccco3)nc2S(=O)(=O)c2ccccc2)cc1,7%[1.9 µM],-17%,16,28µM*,-25%,10%
C[C@]12CC[C@H](O)CC1=CC[C@H]1[C@@H]2CC[C@@]2(C)C(N(CCO)CCO)CC[C@@H]12 (stereo partly drawn),.,.,.,2%[13.5 µM],-1%,14%
Cc1cc2c(cc1C)NC(CC(=O)Nc1cccc(C)c1C)C(=O)N2 (stereo not drawn),.,.,-4,.,.,.
O=C(N/N=C/C=C/c1ccc([N+](=O)[O-])cc1)c1cccs1,14%,8%,2,-12%,16µM*,-25%[38.3 µM]
N#Cc1cccc(-c2ccc3ncnc(NC4CCNCC4)c3c2)c1,-43%,.,.,-12%,.,-2%
